# Laboratory results: PubChem BioAssay (Tox21)
# Several values for one entry are separate records, joined by “and”; a condition that tells them apart may be missing. Equal values may be shown once. Records with an inconclusive call do not appear. Values without a mark were called inactive. Activity calls are given as the source filed them. Calls follow the shape of the dose curve; as a rule, active = well fitted cell-killing curve with a large enough effect in the repeat runs; inconclusive = weak or mixed curves, or effect the other way; inactive = no such curve, though single readings can be large or run the other way.
# Experiment: qHTS assay for identifying genotoxic compounds that show differential cytotoxicity against isogenic chicken DT40 cell lines with known DNA damage response pathways - Rev3 mutant cell line (AID 743014); also: nearly all actives have a fitted effect of over 55% in size
# Settings: chicken DT40 Rev3-/- viability, CellTiter-Glo, 40 h; series mostly up to 68.4 µM; activity, negative = cytotoxicity: at the top concentration
# % is scaled to controls: 0 for no effect and ±100 for the full control effect; potency is read from the fitted curve at half-maximal effect.
SMILES,Potency,"activity, negative = cytotoxicity"
Fc1ccccc1[C@@H](F)COC1CCC(Nc2ncnc3[nH]ncc23)CC1 (some centres not stated),17.2 µM (active),–
CC(C)=CC=O,–,-9.5% [at 95 µM]
CC(=O)Nc1ccc(N)cc1,–,2.12% [at 95 µM]
O=C(N/N=C/c1ccc([N+](=O)[O-])o1)c1ccc(O)cc1,4.03 µM (active),–
O=S1OCCO1,–,11.4% [at 95 µM]
CCOC(=O)CC(=O)C(=O)OCC,–,-14.1%
CC(COc1ccc(C(C)(C)C)cc1)OS(=O)OCCCl (configuration not stated),–,-0.581% [at 95 µM]
CCCOC(=O)c1ccc(C(=O)OCCC)nc1,–,4.14%
CCCCCCCCCCCCCCCCBr,–,-1.17% [at 31.4 µM]
C=CC(=C)CCCC(C)(C)OC(C)=O,–,-5.02%
OCC1CC=CCC1 (configuration not stated),–,-25.3%
COc1cc2ncnc(Nc3ccc(F)c(Cl)c3)c2cc1OCCCN1CCOCC1,26.6 µM (active),–
CO[C@H]1C=CO[C@@]2(C)Oc3c(C)c(O)c4c(O)c(c5c(c4c3C2=O)=NC2(CCN(CC(C)C)CC2)N=5)NC(=O)/C(C)=C\C=C/[C@H](C)[C@H](O)[C@@H](C)[C@@H](O)[C@@H](C)[C@H](OC(C)=O)[C@@H]1C,23.7 µM (active) and 47.5 µM (active),–
CCCCCC=CCC=CCCCCCCCC(=O)OCC,–,-2.66%
COc1cc2c(N3CCN(C(=O)Nc4ccc(OC(C)C)cc4)CC3)ncnc2cc1OCCCN1CCCCC1,7.5 µM (active),–
CC(=O)[C@H]1CC[C@H]2[C@@H]3C=CC4=CC(=O)CC[C@@]4(C)[C@@H]3CC[C@]12C,3.59 µM (active),–
CCCCCCCCCCCCCCC[C@H](O)[C@@H](N)CO,–,0.284%
O=C(O)c1cccnc1C(=O)O,–,-12.9%
Oc1ccc(Nc2ccccc2)cc1,6.11 µM (active),–

SMILES,Potency,"activity, negative = cytotoxicity"
CC1(C)C2=CCCC(C)(C)[C@]23CC[C@H]1C3,43.3 µM (active),–
COC(=O)[C@@H]1CC2=CC(=O)CC[C@]2(C)[C@@]23O[C@@H]2C[C@@]2(C)[C@@H](CC[C@@]24CCC(=O)O4)[C@H]13,–,0.305%
COCC(O)CO (configuration not stated),–,1.48% [at 95 µM]
CCC(=O)OC/C=C/c1ccccc1,–,-5.22%
O=C(CCC1CCN(Cc2ccccc2)CC1)c1ccc2c(c1)NCCCC2,2.98 µM (active),–
CCc1cccc(N(C)C(N)=Nc2cccc3ccccc23)c1,11.9 µM (active),–
O=Cc1c(Cl)cccc1Cl,–,2.16% [at 95 µM]
c1cnc2c(n1)CCCC2,–,-0.441%
C[Si]1(C)O[Si](C)(C)O[Si](C)(C)O1,–,4.55%
COC(OC)(C(=O)c1ccccc1)c1ccccc1,15.3 µM (active),–
CC(C)CCCC(=O)O,–,-21.3%
CCCOCCOCCO,–,2.77%
CC1CN(c2cc3c(cc2F)c(=O)c(C(=O)O)cn3-c2ccc(F)cc2F)CCN1 (configuration not stated),–,9.16%
CC(C)(CCl)c1ccccc1,–,7.02%
Nc1ccc(Cl)cc1[N+](=O)[O-],–,7.41%
CC(Cl)C(Cl)Cl (configuration not stated),–,2.33%
Cc1nc2ccccc2s1,–,3.59% [at 95 µM]
C=CCCCCCCCCCCCCCCCC,–,2.07% [at 8.53 µM]
